Only a sample is shown.
aSyn 5UTR act: Activators working through SNCA 5'UTR binding (MLPCN). alpha-synuclein 5'UTR reporter, activators screen. activity score, % (tested at 7.5 µM), hits read low. hit rate 7.1% among 300,000. AID 1814; in the data active means activity score below about -60%
Starred values were filed as active, the others as inactive.

SMILES	aSyn 5UTR act
O=c1c2ccc([N+](=O)[O-])cc2ncn1CCOc1ccccc1	-69*
Cc1ccc(/C=C(\C#N)C(=O)Nc2ccccn2)o1	-164*
CCOc1ccc2nc(N=NC3=C(O)CC(C)(C)CC3=O)sc2c1	-98*
COc1ccc(NC(=O)COc2ccc(C)cc2)c([N+](=O)[O-])c1	-143*
COc1cccc(N=CC=C2OC(C)(C)C(C)(C)O2)c1	-99*
Cc1ccc(NC(=O)Nc2cccc([N+](=O)[O-])c2)nc1	-113*
N#C/C(=C\C1CC=CCC1)c1nc2ccccc2[nH]1 (configuration not stated)	-66*
Cc1nc(NC(=O)c2ccc(F)cc2)sc1C(=O)Nc1ccc2c(c1)CCC2	-99*
O=C(c1cc(COc2ccc(F)c(F)c2)on1)N1CCSCC1	-94*
COc1cc(C(=O)Nc2ccc(C)cc2)c2ccccc2n1	82
CCOC(=O)C1=C(COC(=O)c2cccc(N(C)C)c2)NC(=O)NC1C (configuration not stated)	-136*
O=C(COC(=O)CC1CCCC1)Nc1cc2c(cc1Cl)C(=O)c1ccccc1C2=O	-169*
COc1cccc(-c2nc(-c3ccncc3)no2)c1	-114*
Cn1c(/C=C/c2ccc(Cl)cc2Cl)c([N+](=O)[O-])c(=O)n(C)c1=O	-204*
Cc1ccccc1C(=O)NNC(=O)c1ccc(Br)cc1	-96*
COc1ccc(-c2noc(-c3ccccc3Cl)n2)cc1OC	-180*
CN(C)/C=C/C(=O)c1ccc(-n2cccc2)cc1	-88*
Cc1cc(/C=C2\SC(=S)NC2=O)c(C)n1-c1ccccc1	-163*
CC(C)C(=O)Nc1cccc(NC(=S)NC(=O)c2cccs2)c1	-126*
Cc1oc2cc3oc(=O)cc(C)c3cc2c1C	-88*
CC(C)CNS(=O)(=O)c1ccc(C(=O)Nc2ccc3c(c2)OCCO3)cc1	-98*
CCn1cnc2cc(NCc3ccc(OC)cc3)ccc21	-101*
CCOC(=O)c1sc(NC(=O)CSc2nccn2C)nc1C	-112*
Cc1ccc(-c2cc(C(=O)NC3=NCCS3)c3ccccc3n2)cc1C	-168*
OCCOc1ccc(C2=NCCO2)cc1	-72*
SMILES	aSyn 5UTR act
CCC(Sc1nncn1C)C(=O)Nc1nnc(-c2ccccc2Cl)s1 (configuration not stated)	-64*
CCOc1ccc(C(Nc2cccnc2)c2cc(Cl)c3cccnc3c2O)cc1 (configuration not stated)	67
c1ccc(COc2ccc(OCCCn3cncn3)cc2)cc1	-102*
N/C(=N\OCc1ccc([N+](=O)[O-])cc1)c1ccncc1	-83*
COc1ccc(NC(=O)/C=C/C(=O)O)cc1Cl	-105*
NNc1nc2c(F)cc(F)cc2s1	-164*
O=C(Nc1nc(-c2ccccn2)cs1)C1CC1	-111*
O=c1cccccc1NN=C1CCCCCC1	-140*
Cn1cnc2cc(NC(=O)COc3ccccc3)ccc21	-117*
Oc1ccc(CN2CCC(Cc3ccccc3)CC2)c2cccnc12	105
COc1ccc(OCc2csc(N)n2)cc1	-117*
CC(C)c1ccc2nc(N)sc2c1	-107*
Cc1ccc(/C(=N/Nc2ncnc3ccccc23)C(=O)O)cc1	-69*
O=C(Nc1ccccc1-c1ccccc1)c1ccc(=O)[nH]n1	-128*
Brc1ccc(/C=N/Nc2ccc3ccccc3n2)cc1	-187*
COc1cc(Cl)ccc1OCc1cc(C(=O)N2C[C@]3(C)C[C@H]2CC(C)(C)C3)no1	-87*
Cc1csc(=O)n1CC(=O)OCc1cccc2ccccc12	-90*
CC1CCC/C(=N\Nc2ccc(Cl)c(C(=O)O)c2)C1 (configuration not stated)	-98*
COc1ccc(NC(=O)n2nc(OC(=O)c3cccs3)cc2N)cc1	-84*
Cc1ccc(OCCSc2ncnc3nc[nH]c23)cc1	-67*
COc1ccc(-n2nc([N+](=O)[O-])c(=NCc3cccnc3)n2O)cc1	-121*
O=c1c2ccccc2nnn1CSc1ccccc1	-75*
Cc1nn(-c2ccccc2)c(N)c1N=Nc1ccc(Cl)cc1	-175*
Cc1ccc(NC(=O)COc2ccc3c(c2)CCC3)nc1	-98*
O=C(CCSc1ccccc1)Nc1nc2c(s1)CCCC2	-86*
SMILES	aSyn 5UTR act
Cc1c(NC(=O)c2ccc(Br)o2)cccc1C(=O)O	-86*
O=c1c2ccccc2nc(N/N=C/c2c(O)ccc3ccccc23)n1O	82
O=C(NCc1ccco1)c1cc(-c2cccs2)on1	-297*
O=S(=O)(c1ccc(Cl)cc1)c1snnc1-c1ccccc1	116
Cc1nnc(SCc2ccccc2)nc1-c1ccccc1	-124*
O=[N+]([O-])c1ccccc1/C=N/NC1=NCCCCC1	-173*
CCOc1cc(CNc2ccc(N3CCCC3)cc2)cc(Cl)c1OC	-67*
Cc1ccc(NC(=O)NCCN2C(=O)C3C4C=CC(C4)C3C2=O)cc1 (configuration not stated)	-81*
O=c1c(Br)c(N2CCCC2)cnn1-c1ccccc1	-138*
O=C1C=C(c2cc3ccccc3s2)CCC1	-86*
